These results are taken from PubChem BioAssay (NCATS).

Results filed as inconclusive are left out. The source made the active and inactive calls. Calls follow the shape of the dose curve; as a rule, active = well fitted cell-killing curve with a large enough effect; inconclusive = small, poorly fitted or top-dose-only effect, or effect the other way; inactive = no such curve, though single readings can be large or run the other way.
Potency is read from the fitted curve at half-maximal effect.

The first assay in a line: Quantitative High-Throughput drug screen in 47 multiple myeloma cell lines against the NCATS MIPE library collection: AMO1_DSMZ cell viability assay (AID 1918927; also: nearly all actives have a fitted effect of over 30% in size;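 as to viability, % of DMSO: 100% = DMSO only wells and 0% = cell-free media only wells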). Particulars: AMO1 myeloma cells viability, CellTiter-Glo ATP luminescence, 48 h; series mostly up to 45.8 µM; viability, % of DMSO: at the top concentration. In short, it runs like this: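 qHTS of the MIPE 4.0 collection: 500 myeloma cells/well, 48 h drug exposure at 37C in 5% CO2, then CellTiter-Glo for 5 min at room temperature before luminescence reading.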
`N#Cc1ccc(Oc2ccc3c(c2)COB3O)cc1`: the Potency was 20.9 µM (active).

With `CC(=O)Nc1cccc(-n2c(=O)n(C3CC3)c(=O)c3c(Nc4ccc(I)cc4F)n(C)c(=O)c(C)c32)c1`, the Potency was 1.18 µM (active). Turning to `C[C@@H](NC(=O)c1ncnc(N)c1Cl)c1ncc(C(=O)Nc2cc(C(F)(F)F)c(Cl)cn2)s1`, the Potency is 10.5 µM (active).

As for `Cn1c(=O)c(-c2c(Cl)cccc2Cl)cc2cnc(Nc3cccc(C(=O)O)c3)nc21`, the Potency is 0.469 µM (active).

With `Cc1nc2c([nH]1)CCN(C(=O)c1ccc(NC(=O)c3ccccc3-c3ccccc3)cc1)c1ccccc1-2`, the Potency is 18.7 µM (active). On to `Cc1c(C(=O)Nc2ccc(N3C[C@@H](C)O[C@@H](C)C3)nc2)cccc1-c1ccc(OC(F)(F)F)cc1`, for which the Potency is 2.96 µM (active). Consider `CS(=O)(=O)c1ccc(C2=C(c3ccccc3)C(=O)OC2)cc1`, for which the “viability, % of DMSO” value was 112% (inactive).

In the case of `CCN1CCC(n2cc(CNc3cc(Cl)c4ncc(C#N)c(Nc5ccc(F)c(Cl)c5)c4c3)nn2)CC1`, the Potency is 6.62 µM (active).

Take `CN(C)c1nc(Cc2ccc(NC(=O)c3ccc(C(F)(F)F)cc3)cc2)nc(N(C)C)c1CC(=O)O`: the “viability, % of DMSO” value was 108% (inactive). Consider `C[C@H](c1ccc(F)cc1CCCC(=O)O)N(c1cc(F)ccc1F)S(=O)(=O)c1ccc(Cl)cc1`, for which the “viability, % of DMSO” value was 106% (inactive). With `c1ccc(-c2oc3ncnc(NC[C@@H]4CCCO4)c3c2-c2ccccc2)cc1`, the “viability, % of DMSO” value is 108% (inactive). Turning to `CC(C)CNc1ccnc(NCc2csc(-c3ccccc3)n2)n1`, the Potency is 10.5 µM (active). For `CCN1C[C@H](C)n2c(c(O)c3c(=O)n(Cc4ccc(F)c(Cl)c4)nc(C(=O)NC)c32)C1=O`, the “viability, % of DMSO” value is 131% (inactive). With `CCc1cccc(CC)c1NC(=O)N1Cc2[nH]nc(NC(=O)c3ccc(N4CCN(C)CC4)cc3)c2C1`, the Potency is 7.43 µM (active). With `CCCCC(F)(F)[C@@]1(O)CC[C@H]2[C@H](CC(=O)[C@@H]2CCCCCCC(=O)O)O1`, the “viability, % of DMSO” value is 116% (inactive). With `CC(C)(C)c1nc(-c2cccc(NS(=O)(=O)c3c(F)cccc3F)c2F)c(-c2ccnc(N)n2)s1`, the Potency is 3.72 µM (active). As for `Nc1ncnc2c1c(-c1cccc(OCc3ccccc3)c1)cn2C1CC(CN2CCC2)C1` (centres undefined), the Potency is 14.8 µM (active).

A further assay is described as follows: Quantitative High-Throughput drug screen in 47 multiple myeloma cell lines against the NCATS MIPE library collection: ARP1_JJKsccF8 cell viability assay (AID 1918928; also: nearly all actives have a fitted effect of over 40% in size). The note with it: ARP1 myeloma cells viability, CellTiter-Glo ATP, 48 h; series mostly up to 45.8 µM; viability: at the top concentration. The method, boiled down: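 500 cells/well; MIPE 4.0 library pinned in; 48 h, 37 °C, 5% CO2; CellTiter-Glo ATP luminescence. Controls: DMSO = 100% viability, medium only = 0%.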
In general terms: ATP-based viability assays read luminescence as a measure of living cells.
As usually defined, the viability is a read-out of living cells in per cent, often relative to untreated cells. For `CC(=O)Nc1cccc(-n2c(=O)n(C3CC3)c(=O)c3c(Nc4ccc(I)cc4F)n(C)c(=O)c(C)c32)c1`, the “viability” value was 84.6% (inactive). Consider `COC(=O)N1CCN(Cc2cccc(NC(=O)Nc3ccc(C)nc3)c2F)CC1`, for which the “viability” value is 75.3% (inactive).

Regarding `Cc1cnc(-c2cc(N3CCN(C(=O)CCS(C)(=O)=O)CC3)ncc2Cl)c(C)c1`, the “viability” value is 89.2% (inactive). Regarding `CN(C)c1nc(Cc2ccc(NC(=O)c3ccc(C(F)(F)F)cc3)cc2)nc(N(C)C)c1CC(=O)O`, the “viability” value is 99.4% (inactive). Consider `C[C@H](c1ccc(F)cc1CCCC(=O)O)N(c1cc(F)ccc1F)S(=O)(=O)c1ccc(Cl)cc1`, for which the Potency was 0.935 µM (active). As for `CCN1C[C@H](C)n2c(c(O)c3c(=O)n(Cc4ccc(F)c(Cl)c4)nc(C(=O)NC)c32)C1=O`, the “viability” value is 117% (inactive).

Turning to `CCCCC(F)(F)[C@@]1(O)CC[C@H]2[C@H](CC(=O)[C@@H]2CCCCCCC(=O)O)O1`, the “viability” value was 101% (inactive).
